# Shown is part of a subset that was picked to be rich in hits.
# TbREL1 inh – TbREL1 inhibition, primary screen | P86926 | inhibition, % at 9.66 µM | AID 1117264 | 89,000 tested, 0.49% active | TbREL1 RNA ligation, FRET fluorescence;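 active = inhibition above the mean inhibition across all screened compounds plus 3 SD, cut at about 11% in these data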;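 also: 0% = plate median of test wells and 100% = NSC42067 control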
# Target sequence (P86926 whole entry, looked up): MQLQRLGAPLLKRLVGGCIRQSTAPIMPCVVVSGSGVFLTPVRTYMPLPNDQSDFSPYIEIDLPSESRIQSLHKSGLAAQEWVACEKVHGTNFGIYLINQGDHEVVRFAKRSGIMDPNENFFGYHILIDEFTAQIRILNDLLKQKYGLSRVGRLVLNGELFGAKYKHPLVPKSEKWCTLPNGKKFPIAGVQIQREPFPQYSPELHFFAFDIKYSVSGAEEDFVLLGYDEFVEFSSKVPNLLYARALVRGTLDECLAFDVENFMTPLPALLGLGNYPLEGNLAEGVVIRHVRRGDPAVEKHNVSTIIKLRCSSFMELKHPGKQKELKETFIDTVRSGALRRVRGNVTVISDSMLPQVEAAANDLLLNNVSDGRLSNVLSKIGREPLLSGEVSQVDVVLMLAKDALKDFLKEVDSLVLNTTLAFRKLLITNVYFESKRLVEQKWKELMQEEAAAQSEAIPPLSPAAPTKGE
# TbREL1 conf – TbREL1 inhibition, confirmation | shares compounds with TbREL1 inh | TbREL1 RNA ligation, FRET fluorescence | inhibition, % at 9.66 µM | 390 tested, 37% active | AID 1117282;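 active = mean inhibition across replicates above a set limit taken from the earlier primary screen, cut at about 11% in these data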;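 also: 0% = REL1 with substrate and DMSO and 100% = REL1 plus control inhibitor NSC42067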
# * = called active by the depositor.
SMILES,TbREL1 inh,others
CC(=O)Nc1ccccc1NC(=O)COc1cccc2ccccc12,-0.5,
CCOC(=O)c1ccc(CC(=O)c2ccc(O)c(O)c2O)o1,35.0*,TbREL1 conf=84.1*
CCOC(=O)[C@@H](CCc1ccccc1)N[C@@H](C)C(=O)N1CCC[C@H]1C(=O)O,2.3,
CCN1C(=NCc2ccc(OC)cc2)N[C@@H](c2ccccc2)[C@H](C(=O)OC)[C@H]1C,-1.7,
CCN(CC)C(=O)c1oc(=O)c2ccccc2c1-c1ccc(C)cc1,-1.2,
O=S(=O)(c1ccc(Cl)cc1)N1CCN(c2nc(C(F)(F)F)nc3ccccc23)CC1,-0.5,
Cc1cccc(C)c1OCc1cccc(C2Nc3ccccc3C(=O)N2Cc2ccco2)c1 (stereo not given),3.2,
COc1ccc(N2CCN(CCCNC(=O)Cc3ccc(C(F)(F)F)cc3)CC2)cc1,-4.0,
O=C(CN1CCCCC1)Nc1ccc(S(=O)(=O)N2CCCCCC2)cc1,-2.9,
Nc1cc(S(=O)(=O)O)cc([N+](=O)[O-])c1O,21.4*,TbREL1 conf=58.7*
Cc1cccc(OCC(O)Cn2c(=N)n(CCN3CCCCC3)c3ccccc32)c1 (stereo not given),11.9*,TbREL1 conf=7.5
COCCN(C(=O)COC(=O)C1=COCCO1)c1c(N)n(Cc2ccccc2)c(=O)[nH]c1=O,0.6,
Cc1ccc(O)c(NC(=O)c2cccc(S(=O)(=O)N3CCCCC3)c2)c1,-4.2,
FC(F)(F)c1cccc(N2CCN(C(=S)Nc3nccc4ccccc34)CC2)c1,8.5,
Cc1c(Cl)cccc1NC(=S)N(CCN(C)C)C(C)c1ccccn1 (stereo not given),5.7,
COc1ccc(CNC2CCC23CCC(C)CC3)cc1 (stereo not given),1.1,
O=C(Cn1c(=O)c2cccn2c2cccnc21)NCCCN1CCN(c2ccccc2)CC1,-2.5,
CCC(C)NC(=O)CC(C)C (stereo not given),12.2*,TbREL1 conf=6.3
CC1=NN(c2ccccc2)C(=O)/C1=C/N(C)C,12.2*,TbREL1 conf=6.2
CN(C)CCCn1c(SCC(=O)Nc2nccs2)nnc1-c1ccncc1,0.9,
O=C(NCCc1nc2ccccc2n1CCOc1cc(F)ccc1F)C1CCCCC1,1.6,
COC(=O)C1=C(C)N(Cc2ccccc2C(F)(F)F)C(=NCc2ccc(OC)cc2)NC1c1ccccc1 (stereo not given),13.4*,TbREL1 conf=16.2*
CSc1ccccc1NC(=O)c1cccs1,4.9,
C/C(=N\NC(=O)CNc1cccc(C)c1)c1ccc(Br)s1,-0.9,
C#CCOCCOCCOCCNc1nc(N2CCN(C(=O)[C@H](CCCCN)n3cc([C@@H](N)CC(C)C)nn3)CC2)nc(N2CCN(C(=O)[C@H](Cc3cc4ccccc4[nH]3)n3cc([C@@H](N)CC(C)C)nn3)CC2)n1,20.1*,TbREL1 conf=12.9*
SMILES,TbREL1 inh,others
N=c1n(CCO)c2ccccc2n1CCN1CCCCC1,5.5,
O=C(O)c1ccccc1-c1ccccc1C(=O)NNc1ccccc1,0.8,
CCC(C)NC(=O)CNS(=O)(=O)c1ccc(C)cc1 (stereo not given),-0.2,
CC(=O)N1CCN(C(=O)CCn2nnc3ccccc32)CC1,-2.0,
COCCCNC(=O)C[C@H]1C[C@@]2(C(=O)OC)C(=C[C@H](C(C)C)O[C@@H]2C2CC2)N(Cc2ccc(Cl)cc2Cl)C1=O,-4.1,
COc1ccc(-c2noc(C3CCCN(C(=O)Nc4ccc(Cl)cc4)C3)n2)cc1 (stereo not given),5.7,
Cc1ccc(N(C(=O)Cc2c[nH]c3ccccc23)C(C(=O)NC2CCCCC2)c2ccco2)cc1 (stereo not given),11.1*,TbREL1 conf=-2.0
NC(=O)C1CCN(c2ncc(Br)s2)CC1,1.3,
O=C(NCCNC(=O)c1ccccn1)c1ccc(Cl)cc1,2.9,
O=C(Nc1nc2c(s1)CCCC2)c1ccc(S(=O)(=O)N2CCCc3ccccc32)cc1,6.2,
COc1ccc(-n2c(COc3ccccc3)nnc2SCC(=O)Nc2ccccc2-c2ccccc2)cc1,7.7,
O=[N+]([O-])c1ncccc1OCCOc1ccc(Cl)cc1Cl,2.2,
Cc1ccc(-c2cc(-c3nnc(SCC(=O)NC4CCCCC4)n3N)[nH]n2)cc1,1.9,
COC(=O)[C@]12C[C@H](CC(=O)NCc3ccc(C)o3)C(=O)N(CCC3=CCCCC3)C1=C[C@H](C1CCCC1)O[C@@H]2C,-0.7,
O=C1c2ccccc2-c2nccnc21,-1.1,
Nn1c(SCC(=O)N2CCOCC2)nnc1-c1cc(-c2ccc(F)cc2)n[nH]1,3.5,
COc1ccc(-n2c(SCC(=O)Nc3ccccc3-c3ccccc3)nnc2-c2ccccn2)cc1,-2.5,
C/C(C=NNC(=O)CSc1nnc(-c2ccc(Cl)cc2)n1-c1ccccc1)=C\c1ccccc1,-1.5,
COc1cc(C(=O)N2CCN(c3ccccc3O)CC2)ccc1OCC(=O)N1CCOCC1,2.3,
COc1ccc(C2C(C(=O)N3CCN(c4ccccc4Cl)CC3)CC(=O)N2c2ccc(OC)cc2)cc1 (stereo not given),-2.2,
Cc1ccccc1N(C)C(=O)C1CCCN1S(=O)(=O)c1cccc2cccnc12 (stereo not given),-0.3,
CCCCOCCCNC(=O)C[C@H]1C[C@@]2(C(=O)OC)C(=C[C@H](COCc3ccccc3)O[C@@H]2C)N(CCc2ccc(OC)c(OC)c2)C1=O,-2.1,
Cc1ccc(OCCn2c(=O)sc3ccccc32)cc1,3.2,
Cc1ccsc1C=Nn1c(-c2n[nH]c3c2CCC3)n[nH]c1=S,-2.2,
Nc1ccc(Br)c[n+]1Cc1cccc2cccnc12,12.4*,TbREL1 conf=8.3

# Source: PubChem BioAssay
